{"source": "PubChem BioAssay AID802", "about": "(Columbia University Molecular Screening Center, 2007)", "note": "Hit rate of the full screen: of about 95,000 compounds, about 460 (0.48%) were called active. Shown is part of a subset that was picked to be rich in actives. A number with no mark means an inactive call.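 Rule for the calls: active = inhibition above the batch mean plus 3 SD, with images confirmed as a hit by eye (cut at about 37% in these data); inconclusive = inhibition above that limit but hit not confirmed in images; inactive = inhibition not above that limit.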"}
{"test": "blockers of endothelial VCAM-1 upregulation by TNFa – imaging, HUVEC, TNFa stimulus, immunofluorescence, primary screen (AID 802);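 note: 0% = TNF-stimulated DMSO wells and 100% = unstimulated control wells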", "settings": "HUVEC TNFa-induced VCAM-1 immunofluorescence, high-content imaging; at 2 µM; stronger effect = higher value"}
{"compound": "CCOc1ccc(NC(=O)CCS(=O)(=O)c2ccc3c(c2)CCCN3C(=O)CC)cc1", "inhibition": "0.8%"}
{"compound": "CCCOC(=O)c1[nH]c2c(c1C)C(=O)CC(c1cccs1)C2", "note": "(stereo not given)", "inhibition": "65% (active)"}
{"compound": "Cc1ccc(Nc2nc(C)cc(C)c2C(N)=O)cc1", "inhibition": "7.1%"}
{"compound": "O=C(c1ccccc1)C(Cn1cncn1)C(Sc1ccccc1)c1ccccc1", "note": "(stereo not given)", "inhibition": "0.1%"}
{"compound": "NS(=O)(=O)c1cccnc1Nc1cccc(Cl)c1", "inhibition": "-4.5%"}
{"compound": "O=C(CN1C(=O)C2C3C=CC(C3)C2C1=O)Nc1nc(-c2ccccn2)cs1", "note": "(stereo not given)", "inhibition": "11%"}
{"compound": "CCn1nccc1C(=O)Nc1ccc(Cl)c(Cl)c1", "inhibition": "2.3%"}
{"compound": "COc1cc2cc(CN(CCN3CCCC3)C(=O)Nc3ccccc3Cl)c(=O)[nH]c2cc1OC", "inhibition": "28.3%"}
{"compound": "Cc1cc(C)n(-c2cc(Oc3ccccc3)ncn2)n1", "inhibition": "13.4%"}
{"compound": "COc1ccc(C(F)(F)F)cc1N/C=C\\c1nnnn1-c1ccc(C)cc1", "inhibition": "16.2%"}
{"compound": "Cc1cc(C(F)F)n2nc(C(=O)Nc3ccc(S(=O)(=O)NC45CC6CC(CC(C6)C4)C5)cc3)nc2n1", "inhibition": "5.2%"}
{"compound": "Cc1ccc(F)cc1NC(=O)c1cccc(N(C)C)c1", "inhibition": "-5.6%"}
{"compound": "Cc1cccc(NC(=O)C(C)N2C(=O)C3C4CC(C(Br)C4Br)C3C2=O)c1", "note": "(stereo not given)", "inhibition": "8.5%"}
{"compound": "COc1ccc(C2C(C(C)=O)=C(O)C(=O)N2c2nccs2)cc1", "note": "(stereo not given)", "inhibition": "12.3%"}
{"compound": "Cc1n[nH]c(=S)n1/N=C/c1ccc(Br)o1", "inhibition": "4.4%"}
{"compound": "O=C(CSc1ncnc2c1cnn2CCc1ccccc1)Nc1ccc(F)cc1", "inhibition": "1.7%"}
{"compound": "Cc1ccc(NC(=S)NC2CCCC2)cc1", "inhibition": "-15%"}
{"compound": "CC(=O)c1cn(CCCCCCCCCCn2cc(C(C)=O)c(=O)[nH]c2=O)c(=O)[nH]c1=O", "inhibition": "5.5%"}
{"compound": "O=C(Nc1ncc2c(n1)CC(c1ccco1)CC2=O)c1ccc(Cl)cc1", "note": "(stereo not given)", "inhibition": "91.4% (active)"}
{"compound": "O=C(NC1(C(F)(F)F)NC(=O)N(Cc2cccnc2)C1=O)c1ccccc1Cl", "note": "(stereo not given)", "inhibition": "8.4%"}
{"compound": "O=C(c1ccc2c(c1)OCCO2)C1CCN(S(=O)(=O)c2cccc(F)c2)CC1", "inhibition": "-12.7%"}
{"compound": "CC(C)NC(=O)CSc1nnc(COc2ccccc2Cl)o1", "inhibition": "6.7%"}
{"compound": "CC(C)C(=O)N1CCN(c2nc(-c3ccccc3)c3c(c2C#N)CC(C)(C)OC3)CC1", "inhibition": "36.7% (active)"}
{"compound": "Cc1cc(C)n(-c2nnc(C)n2NC(=O)c2cccc(Cl)c2)n1", "inhibition": "-8.8%"}
{"compound": "COc1ccc(-c2nnc(SCC(=O)NC3CCCCC3)o2)cc1OC", "inhibition": "87.2% (active)"}
{"compound": "COC(=O)C1=C(Nc2ccc(OC)cc2)C=C(C)C(C(=O)OC)C1c1ccc(C)cc1", "note": "(stereo not given)", "inhibition": "-3.9%"}
{"compound": "O=C(/C=C/c1ccco1)Nc1cccc(-c2nc3ccccc3[nH]2)c1", "inhibition": "9.8%"}
{"compound": "Cc1nnsc1S(=O)(=O)Cc1ccccc1Cl", "inhibition": "1.2%"}
{"compound": "O=C(O)CSc1nccn1-c1cccc(Cl)c1", "inhibition": "-15%"}
{"compound": "CCC(C)(C)n1nnnc1CN1CCN(c2nc3ccc(C)cc3cc2C#N)CC1", "inhibition": "3.1%"}
{"compound": "COc1cc(/C=C2\\SC(=S)N(Nc3ncc(C(F)(F)F)cc3Cl)C2=O)cc(OC)c1OC", "inhibition": "14.4%"}
{"compound": "CS(=O)(=O)c1sc2nc(-c3ccccc3)cc(-c3ccccc3)c2c1N", "inhibition": "-20.3%"}
{"compound": "S=C(NCCC1=CCCCC1)Nc1ccccc1", "inhibition": "2.2%"}
{"compound": "CN(NC(=O)c1ccccc1)c1nc2ccccc2nc1C(F)(F)F", "inhibition": "11.7%"}
{"compound": "O=C(Nc1ccc(-c2nnc(-c3ccccc3)o2)cc1)c1ccc(Br)o1", "inhibition": "-17.2%"}
{"compound": "CCOC(=O)N1CCN(C(=O)COc2ccc(Cl)cc2C)CC1", "inhibition": "92.1% (active)"}
{"compound": "COc1cc(CC(=O)NCc2cccs2)cc(OC)c1OC", "inhibition": "4.1%"}
{"compound": "CC(=O)Nc1ccc(N2C(=O)CCC2=O)cc1C", "inhibition": "8.8%"}
{"compound": "O=C(OC1CCCCC1=O)c1cccc(S(=O)(=O)NCc2ccccc2)c1", "note": "(stereo not given)", "inhibition": "-3.3%"}
{"compound": "O=C(Nc1ccccc1)c1ccccc1NC(=O)C(F)(F)F", "inhibition": "-10.4%"}
{"compound": "Cc1cc(C)c2c(-n3cccc3)c(NC(=O)OCc3ccccc3)sc2n1", "inhibition": "25.4%"}
{"compound": "O=C(Nc1cc(-c2nn(CC(=O)N3CCCCC3)c(=O)c3ccccc23)ccc1N1CCOCC1)c1ccc(Cl)cc1", "inhibition": "12.6%"}
{"compound": "CCOC(=O)c1ccc(NC(=O)CS(=O)(=O)c2cn(CC)c3ccccc23)cc1", "inhibition": "7%"}
{"compound": "COc1ccc(CN(C(=O)CSc2nnc(-c3ccc(OC)c(OC)c3)o2)c2ccc(F)cc2)cc1", "inhibition": "17.6%"}
{"compound": "COC(=O)c1cc2nc(-c3ccccc3)cc(C(F)(F)F)n2n1", "inhibition": "-20.1%"}
{"compound": "Cc1ccc(C)c(N2C(=O)CS/C2=N\\NC(=O)c2ccccc2Cl)c1", "inhibition": "10.4%"}
{"compound": "CC(=O)c1ccc(Oc2cc(C)nc(-n3nc(C)cc3C)n2)cc1", "inhibition": "75.8% (active)"}
{"compound": "C/C(=C\\C(=O)c1ccccc1)Nc1cccc(O)c1", "inhibition": "-2.3%"}
{"compound": "O=C(O)c1cccnc1NC1CCCC1", "inhibition": "-5.2%"}
{"compound": "CCN(CC)c1ccc(/C=N/Nc2nc(C)cc(=O)[nH]2)cc1", "inhibition": "11.9%"}
{"compound": "Cc1cc2cc3c(cc2nc1SCC(=O)Nc1c(C)cccc1C)CCC3", "inhibition": "6%"}
{"compound": "CSc1nc2nc3c(c(=O)n2[nH]1)CCC3", "inhibition": "7.1%"}
{"compound": "COc1ccccc1CNC(=O)c1ccc(SC)cc1OC", "inhibition": "18.6%"}
{"compound": "COc1ccc(/C=N/Nc2nc3ccccc3o2)cc1OC", "inhibition": "-32.9%"}
{"compound": "COc1ccc(Nc2cc(=O)oc3ccccc23)cc1", "inhibition": "88.9% (active)"}
{"compound": "Cc1ccc(F)cc1NC(=O)c1ccc2c(c1)OCO2", "inhibition": "96.8% (active)"}
{"compound": "COC(=O)C1=C(C(=O)c2ccc(C)cc2)C(c2ccccc2)n2nnnc2N1", "note": "(stereo not given)", "inhibition": "5.8%"}
{"compound": "Cc1ccc2nc(SCc3nnc(-c4ccccc4[N+](=O)[O-])o3)c(C#N)cc2c1", "inhibition": "6%"}
{"compound": "C=CCn1c(N)c(S(=O)(=O)c2cccs2)c2nc3ccccc3nc21", "inhibition": "-6.6%"}
{"compound": "CCOc1ccc(NC(=O)Nc2cc(C)ccc2OC)cc1", "inhibition": "11.7%"}
{"compound": "Cc1nnc(NC(=O)CSc2nc(C3CCCCC3)nc3ccccc23)s1", "inhibition": "-0.5%"}
{"compound": "CC(C)(C)OC(=O)c1c(N)n(CCCN2CCCC2=O)c2nc3ccccc3nc12", "inhibition": "-22.1%"}
{"compound": "COc1ccc(-c2c(C(C)=O)c(C)nc3sc4c(=O)n(-c5ccc(C)cc5)nnc4c23)cc1", "inhibition": "12%"}
{"compound": "COc1cccc(-c2nnc(SCCOc3ccc4c(C)cc(=O)oc4c3)o2)c1", "inhibition": "0.7%"}
{"compound": "O=S(=O)(NCc1cccnc1)c1ccc(Cl)nc1", "inhibition": "0.2%"}
